SKKanGAS inh = S. pyogenes SKKanGAS growth inhibitors in kanamycin, primary screen, streptokinase expression inhibitor project, SKKanGAS strain, BacTiter-Glo luminescence; 1.3% of 300,000 active; inhibition, % at 7.5 µM; 6 h;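 active = mean replicate score, as percent of positive control median, at least 50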;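 also: strain carries kanamycin resistance gene driven by streptokinase promoter and grows in 40 µg/ml kanamycin; loss of luminescence reflects streptokinase promoter inhibition or plain growth inhibition; 0% = median of DMSO wells and 100% = positive control at its reference dose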
NALP1 inh = NALP1 inflammasome inhibitors in reconstituted yeast, colorimetric, S. cerevisiae, triplicate retest | 0.61% of 280,000 active | inhibition, % at 10 µM | S. cerevisiae NALP1/ASC/caspase-1 growth, X-gal OD620, 72 h | AID 2071, 2009; in the data active = inhibition mostly above about 24%, no sharp cut-off; inactive = mostly below about 32%
PfHsp90 yeast 2 = growth inhibition of PfHsp90-expressing yeast, primary screen, antimalarial PfHsp90 inhibitor project, S. cerevisiae, BacTiter-Glo luminescence, single point, set 2; BacTiter-Glo ATP, 48 h; yeast lacking PDR1 and PDR3 efflux regulators; inhibition, % at 9.4 µM; 0.32% of 310,000 active; AID 504621, 2011;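 active = every replicate shows inhibition above about 80%, whatever the replicate mean, limit read from the data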;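 also: 0% = DMSO neutral controls and 100% = 20 µM radicicol positive controls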
tim10-1 inh = growth inhibitors of tim10-1 mutant yeast, primary screen, luminescence, uHTS. S. cerevisiae tim10-1 ts strain growth, BacTiter-Glo, 24 h. inhibition, % at 20 µM. 2.2% of 330,000 active;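 active = inhibition of at least 40%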;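 also: mutant grown at 25 °C; 0% = DMSO wells with yeast and 100% = wells holding no yeast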
tim23-1 inh = growth inhibitors of tim23-1 mutant yeast, primary screen, luminescence, uHTS. 1.3% of 330,000 active. S. cerevisiae tim23-1 growth, BacTiter-Glo luminescence, 24 h. inhibition, % at 20 µM. AID 463212, 2010;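 active = growth inhibition of the mutant yeast at or above 50%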;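 also: temperature-sensitive mutant grown at 25 °C; plate controls were DMSO-treated mutant yeast for no effect and medium wells lacking yeast for full effect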
TIM10 inh = growth inhibitors of isogenic TIM10 control yeast, primary screen, counter-screen for tim10-1 yeast inhibitor project, luminescence, uHTS; S. cerevisiae TIM10 strain growth, BacTiter-Glo luminescence, 24 h; inhibition, % at 10 µM; 1.4% of 330,000 active; AID 463195, 2010;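 active = inhibition of 40% or more at the single tested concentration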;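 also: wild-type TIM10 isogenic control strain grown at permissive 25 °C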
tim10-1 confirm = growth inhibitors of tim10-1 mutant yeast, confirmation, single concentration, luminescence, S. cerevisiae; S. cerevisiae tim10-1 ts strain growth, BacTiter-Glo, 24 h; inhibition, % at 20 µM; 56% of 7,400 active; AID 463213, 2010; shares compounds with tim10-1 inh;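 active = inhibition of yeast growth at or above a set limit in either of two repeat tests at 20 µM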;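 also: tim10-1 mutant grown at permissive 25 °C to find synthetic lethal compounds; 0% = DMSO yeast wells and 100% = medium wells without yeast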
The depositor's hits bear a star; nt = no result shown. Only some compounds are listed: those with a hit (about 4.8% of all), similar ones and a draw of the others.

SMILES | SKKanGAS inh | NALP1 inh | PfHsp90 yeast 2 | tim10-1 inh | tim23-1 inh | TIM10 inh | tim10-1 confirm
COP(=O)(OC)c1ccc(NCc2cc(O)ccc2O)cc1 | nt | nt | -7 | nt | nt | nt | nt
COc1ccc(O)c(CNn2c(-c3ccc(Br)cc3)nc3ccccc3c2=O)c1 | -5 | 16 | -4 | 35 | 31 | 28 | nt
Cc1cccc2cc(CN(CC(C)C)S(=O)(=O)c3ccccc3)c(=O)[nH]c12 | -3 | -13 | -19 | 39 | 49 | 10 | nt
Cc1ccc(NC(=O)c2sccc2-n2cccc2)c(C)c1 | 6 | 0 | 64 | 26 | 19 | 7 | nt
O=C(c1csc2c1CCCC2)N1CCN(c2ccc(F)cc2)CC1 | 10 | -16 | nt | 43* | 37 | 9 | 31
COc1ccc(C(=O)NC(=S)Nc2ccc(CN3CCOCC3)cc2)cc1Cl | 2 | -3 | -2 | 52* | 37 | 14 | -30
COc1ccc(C(C)=NNc2ccc([N+](=O)[O-])cc2S(=O)(=O)Nc2ccccc2C(=O)O)c(OC)c1 | nt | nt | -16 | 12 | 36 | 5 | nt
CCCC1=Nc2cc(C(=O)N3CCC(C(=O)OCC)CC3)ccc2Sc2ccccc21 | 3 | 9 | 5 | 41* | 22 | -1 | -12
CCN(CC)C(=O)C1CCN(Cc2cn(C)nc2-c2ccc(Oc3ccccc3)cc2)CC1 | -8 | 3 | -16 | 7 | 16 | 7 | nt
CCN=C1S/C(=C/c2ccc(-c3ccc(F)cc3)o2)C(=O)N1CC | -6 | 12 | 17 | 45* | 22 | 5 | 29*
O=C1CN(Cc2ccccc2)C(=NCc2ccco2)S1 | -5 | nt | 6 | 45* | 34 | 4 | 20
Clc1ccc(CNc2cnccn2)cc1Cl | 12 | 18 | 20 | 39 | 14 | 7 | nt
CNc1ccc(Br)cc(C(=O)/C=C/c2cccc(OC)c2OC)c1=O | 7 | -83 | 0 | 42* | 33 | 20 | 34*
CC(C)OCc1ccc(C(=O)N2CCN(S(=O)(=O)c3ccc(Br)s3)CC2)cc1 | nt | nt | 6 | 18 | 26 | 14 | nt
Cc1ccc(S(=O)(=O)N2CCC[C@H]2C(=O)OC(C)C(=O)Nc2ncc(Cl)cc2Cl)cc1 (stereo not given in full) | -3 | 9 | 3 | 41* | 6 | 14 | 22
Cc1cccc(N=C2Sc3nc4c(C)c(C)ccc4cc3CN2CCN2CCOCC2)c1 | 13 | -7 | 14 | 53* | 48 | 39 | 37*
C/C(=N\NC(=S)Nc1ccc(C)c(C)c1)c1ccc(N2CCOCC2)cc1 | 24 | 3 | -4 | 41* | 48 | 31 | 25
Cc1c(OCc2ccccc2)c(=O)ccn1Cc1ccccc1 | -3 | 0 | 14 | 7 | 8 | 3 | nt
CCOCCCNC(=O)c1ccc(OC(C)=O)cc1 | 12 | 14 | 6 | 4 | 3 | 9 | nt
O=C(COC(=O)c1ccccc1OCc1ccc(Cl)cc1)NCC1CCCO1 (stereo not given) | nt | nt | nt | 2 | 27 | -5 | nt
C/C(=N\NC(=O)c1ccco1)c1cc2ccccc2o1 | -4 | 22 | -31 | -4 | 17 | 14 | nt
Cc1cccc(NC(=S)NN2CCN(C)CC2)c1 | 4 | -1 | nt | 5 | 1 | 0 | nt
COc1ccc(C(=O)N/N=C\C(C)=C\c2ccccc2)cc1OC | 16 | nt | 8 | 8 | 28 | 20 | nt
Cc1onc(-c2ccccc2)c1C(=O)NC(C)c1ccccc1 (stereo not given) | 0 | nt | -33 | 18 | 7 | 17 | nt
CCOc1ccc(-n2cc(C(=O)Nc3cccc(OC)c3)c3cc(OC)c(OC)cc3c2=O)cc1 | 6 | 4 | -18 | 42* | 23 | 12 | 36*
SMILES | SKKanGAS inh | NALP1 inh | PfHsp90 yeast 2 | tim10-1 inh | tim23-1 inh | TIM10 inh | tim10-1 confirm
Cc1cc(-c2nc3ccccc3o2)c2ccccc2n1 | -10 | 10 | nt | 41* | 42 | 21 | 22
CCN(CC)C(=O)c1csc(Nc2ccc(C)cc2)n1 | nt | -7 | nt | 27 | 30 | 12 | nt
Cc1cc(N)n(-c2ccc(Oc3ccccc3)c(S(=O)(=O)O)c2)n1 | 2 | 3 | -23 | 27 | 20 | 6 | nt
CCOc1ccc(C(c2c(C)[nH][nH]c2=O)c2c(C)[nH][nH]c2=O)cc1OC | -2 | -2 | 2 | 42* | 50 | 26 | 24
C=CCOc1ccccc1/C=c1\sc2nc(=O)c(C)nn2c1=O | nt | -2 | -7 | 45* | 47 | 30 | 50*
COc1ccc(C2=NN(C(=O)CSc3nnc(-c4ccccc4F)o3)C(c3ccco3)C2)cc1 (stereo not given) | 20 | 42 | 3 | 48* | 42 | 26 | 38*
O=C(Cn1c(=O)cnc2ccccc21)N1CCN(S(=O)(=O)c2ccc(F)cc2)CC1 | -3 | nt | -16 | -19 | -16 | -7 | nt
O=C(Nc1cccc(Cl)c1)c1csc(-c2ccccc2)n1 | 13 | 33 | -8 | 44* | 32 | 22 | 9
O=C1S/C(=C\c2ccc(N3CCOCC3)o2)C(=O)N1Cc1ccc(F)cc1 | nt | -2 | 13 | 33 | 17 | 19 | nt
COc1ccc(CCNC(=S)NC(=O)c2cccc([N+](=O)[O-])c2)cc1OC | 2 | 13 | 0 | 41* | 37 | 24 | 27
C=C1CC[C@@H]2[C@](C)(CO)[C@H](O)CC[C@@]2(C)[C@@H]1/C=C/C1=CCOC1=O | -6 | -3 | 11 | 98* | 21 | 2 | 5
Cc1ccc(O)c(C(=O)C=Cc2ccccc2)c1 | nt | nt | -8 | nt | nt | nt | nt
Fc1ccc(-c2[nH]ncc2CN2CCN(c3ccc(F)cc3)CC2)cc1 | 29 | 0 | 7 | 4 | 9 | -9 | nt
Cc1ccc2c(c1)C(O)(CC(=O)/C=C/C=C/c1ccccc1)C(=O)N2 (stereo not given) | -9 | 26 | -5 | 40* | 30 | -4 | 28*
CCCC(O)(c1ccccc1)C(CN1CCOCC1)c1ccccc1 (stereo not given) | 4 | 14 | -3 | 41* | 33 | 17 | 19
O=C(c1cc2ccccc2o1)N1CCN(S(=O)(=O)c2cccs2)CC1 | -7 | 6 | -33 | 33 | 20 | 14 | nt
O=C1CC(c2ccccc2Cl)CC(O)=C1C=Nc1ccccc1 (stereo not given) | 2 | 45 | -19 | 44* | 49 | 26 | 41*
CCOC(=O)C1CCCN(C2=C(NS(=O)(=O)c3ccc(Br)cc3)C(=O)c3ccccc3C2=O)C1 (stereo not given) | 22 | 9 | 3 | 34 | 36 | 15 | nt
Cc1onc(-c2ccccc2Cl)c1C(=O)N1CCN(c2nc3ccccc3s2)CC1 | 8 | 34* | 2 | 49* | 32 | 33 | 29

Bioassay records (PubChem)
